Here are results for 19 molecules from PubChem BioAssay (EPA / NIEHS).

Assay [1] can be described thus: APR_HepG2_NuclearSize_72hr: Apredica 72-hour HepG2 Assay for Nuclear Size (AID 2282925). Conditions: high-content imaging, actives raise or lower the signal. Put shortly:
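HepG2 cells were exposed to compounds at ten concentrations from 0.39 to 200 uM (duplicate, 0.5% DMSO final) for 72 hr. After fixation in 3.7% formaldehyde, nuclei were stained with Hoechst 33342 (2 ug/mL) and imaged at 20x.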

The nature of assay [2]: ATG_CMV_CIS: Attagene CIS-FACTORIAL HepG2 Assay for human CMV (Internal Marker) (AID 2282928).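 Further: endpoint acts as a background internal control marker rather than a target.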 The conditions noted are these: HepG2 CMV promoter reporter, transcription factor profiling; actives raise or lower the signal. The essentials: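 CMV internal-marker background readout in transiently transfected HepG2 cells bearing cis-regulated reporter units. Reporter mRNA is measured 24 h after dosing by RT-PCR and capillary electrophoresis, with bidirectional fitting against DMSO.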

Assay [3] can be described thus: ATG_DR4_LXR_CIS: Attagene CIS-FACTORIAL HepG2 Assay for human Liver X Receptor (LXR), DR4 submotif (AID 2282929). The conditions noted are these: HepG2 Attagene DR4 cis-reporter, mRNA transcription; actives raise or lower the signal. The essentials: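 Fluorescence intensity of labelled reporter cDNA fragments, separated by capillary electrophoresis, gives the signal. HepG2 cells bearing cis-regulated reporter constructs were treated 24 h; activity fitted bidirectionally relative to DMSO negative control.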

The target of assay [4] is Aryl hydrocarbon receptor (Homo sapiens) (UniProt P35869). The assay can be described thus: ATG_Ahr_CIS: Attagene CIS-FACTORIAL HepG2 Assay for human Aryl Hydrocarbon Receptor (Ahr) (AID 2282930). Conditions: HepG2 AhR cis-factorial reporter transcription; actives raise or lower the signal. The essentials:
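Following 24 h of chemical dosing, transfected HepG2 liver cells with cis-driven reporter units were lysed for RNA; reporter mRNA was quantified via RT-PCR and capillary electrophoresis, and responses fitted bidirectionally from DMSO.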

Assay [5] can be described thus: ATG_AP_1_CIS: Attagene CIS-FACTORIAL HepG2 Assay for human Activator Protein 1 (AP-1) (AID 2282931). The conditions noted are these: HepG2 Attagene cis-factorial AP-1 reporter mRNA; actives raise or lower the signal. Put shortly: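 Multiplexed HepG2 reporter assay, 24 h dosing. mRNA induction detected by RT-PCR plus capillary electrophoresis. Activity fitted in both directions against DMSO.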

Assay [6] in a line: ATG_AP_2_CIS: Attagene CIS-FACTORIAL HepG2 Assay for human Activator Protein 2 (AP-2) (AID 2282932). The conditions noted are these: HepG2 AP-2 cis-reporter, Attagene transcription factor profiling; actives raise or lower the signal. Put shortly: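 HepG2 cells were transiently transfected with multiple cis-promoter reporter transcription units and dosed for 24 h. Reporter mRNA was measured by RT-PCR with capillary electrophoresis fluorescence; bidirectional fits relative to DMSO baseline.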

The nature of assay [7]: ATG_BRE_CIS: Attagene CIS-FACTORIAL HepG2 Assay for human Bone Morphogenetic Protein (BMP) Response Element (BRE) (AID 2282933). Conditions: HepG2 BMP response element reporter, Attagene transcription factor profiling; actives raise or lower the signal. The essentials:
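Fluorescence-labelled reporter cDNA fragments, separated by capillary electrophoresis, gave the signal for this component of a 52-readout multiplex. HepG2 cells were transfected, exposed to chemicals for 24 h, and compared with DMSO using bidirectional fitting.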

Assay [8] has as its target Retinoic acid receptor alpha (Homo sapiens) (UniProt P10276). The assay can be described thus: ATG_DR5_RAR_CIS: Attagene CIS-FACTORIAL HepG2 Assay for human Retinoic Acid Receptor Alpha (RARE), DR5 submotif (AID 2282934).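 On AC50: reporter responds to endogenous RAR alpha beta and gamma in HepG2 not RARA alone.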 Conditions: HepG2 Attagene cis-factorial RARE DR5 reporter, mRNA; actives raise or lower the signal. Put shortly:
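Transfected HepG2 reporter cells are exposed to chemicals for 24 h. Then RNA is extracted and the DR5 element reporter transcript is measured by RT-PCR and capillary electrophoresis, with bidirectional curve fitting relative to DMSO.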

Assay [9] addresses CCAAT/enhancer-binding protein beta (Homo sapiens) (UniProt P17676). Nature of the assay: ATG_C_EBP_CIS: Attagene CIS-FACTORIAL HepG2 Assay for human CCAAT/Enhancer Binding Protein (C/EBP) beta (AID 2282927). Conditions: HepG2 Attagene cis-factorial transcription factor reporter; actives raise or lower the signal. The essentials: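 Chemical-treated HepG2 cells (24 h) bearing cis-regulated reporter constructs were processed for total RNA, then reverse transcription, PCR amplification, fluorescent primer extension and fragment analysis; gain- and loss-of-signal were fitted against DMSO.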

A short description of assay [10]: ATG_CRE_CIS: Attagene CIS-FACTORIAL HepG2 Assay for human cAMP Responsive Element (CRE) binding protein 3 (AID 2282926). Conditions: HepG2 CRE cis-reporter, Attagene multiplexed mRNA; actives raise or lower the signal. The essentials: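 Multiplexed transcription-unit reporters transfected into HepG2; 24 h dosing; RT-PCR/capillary electrophoresis fluorescence read-out; bidirectional fit vs DMSO.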

Activity calls are given as the source filed them. How the source made its calls: active means hit-call score of the fitted dose curve at least 0.9, where 1 is the maximum; inactive means score below 0.9.

Retinoic acid receptor alpha (Homo sapiens), sequence (P10276 whole entry, looked up): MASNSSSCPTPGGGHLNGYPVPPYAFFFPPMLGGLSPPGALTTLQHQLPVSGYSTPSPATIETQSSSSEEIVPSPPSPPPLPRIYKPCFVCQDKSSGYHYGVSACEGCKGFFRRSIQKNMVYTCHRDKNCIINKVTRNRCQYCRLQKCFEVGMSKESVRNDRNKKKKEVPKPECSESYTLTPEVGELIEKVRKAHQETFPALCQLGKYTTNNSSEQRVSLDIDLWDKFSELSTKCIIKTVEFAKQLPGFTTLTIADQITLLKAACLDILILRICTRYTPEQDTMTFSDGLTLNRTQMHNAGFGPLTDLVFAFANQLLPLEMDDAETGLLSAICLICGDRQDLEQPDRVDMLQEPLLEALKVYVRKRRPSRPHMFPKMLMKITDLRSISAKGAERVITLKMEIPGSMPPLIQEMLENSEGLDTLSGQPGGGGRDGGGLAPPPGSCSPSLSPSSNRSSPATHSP
Aryl hydrocarbon receptor (Homo sapiens), sequence (P35869 whole entry, looked up): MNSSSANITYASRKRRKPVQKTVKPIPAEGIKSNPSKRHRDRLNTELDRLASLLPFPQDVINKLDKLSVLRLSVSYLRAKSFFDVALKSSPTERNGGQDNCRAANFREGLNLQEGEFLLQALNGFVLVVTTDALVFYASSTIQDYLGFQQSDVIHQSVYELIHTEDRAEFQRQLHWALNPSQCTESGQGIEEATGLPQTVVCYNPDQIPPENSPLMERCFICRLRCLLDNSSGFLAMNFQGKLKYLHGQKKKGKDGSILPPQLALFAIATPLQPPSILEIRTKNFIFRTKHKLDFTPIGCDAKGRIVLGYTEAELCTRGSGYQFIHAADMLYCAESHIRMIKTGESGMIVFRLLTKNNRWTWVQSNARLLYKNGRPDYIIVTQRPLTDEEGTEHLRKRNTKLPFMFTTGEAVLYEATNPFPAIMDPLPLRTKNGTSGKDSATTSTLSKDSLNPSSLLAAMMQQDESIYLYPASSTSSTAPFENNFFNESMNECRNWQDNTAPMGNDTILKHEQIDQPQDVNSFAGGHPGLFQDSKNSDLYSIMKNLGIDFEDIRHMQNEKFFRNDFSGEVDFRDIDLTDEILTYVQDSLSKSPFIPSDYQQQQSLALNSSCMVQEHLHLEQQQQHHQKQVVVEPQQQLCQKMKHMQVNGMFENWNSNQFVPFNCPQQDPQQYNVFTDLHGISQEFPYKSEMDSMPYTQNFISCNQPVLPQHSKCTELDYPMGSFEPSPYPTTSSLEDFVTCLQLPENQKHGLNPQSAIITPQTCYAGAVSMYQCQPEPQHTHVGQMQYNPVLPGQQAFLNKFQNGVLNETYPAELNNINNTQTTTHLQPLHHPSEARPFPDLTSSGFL
CCAAT/enhancer-binding protein beta (Homo sapiens), sequence (P17676 whole entry, looked up, the tested form may be a part): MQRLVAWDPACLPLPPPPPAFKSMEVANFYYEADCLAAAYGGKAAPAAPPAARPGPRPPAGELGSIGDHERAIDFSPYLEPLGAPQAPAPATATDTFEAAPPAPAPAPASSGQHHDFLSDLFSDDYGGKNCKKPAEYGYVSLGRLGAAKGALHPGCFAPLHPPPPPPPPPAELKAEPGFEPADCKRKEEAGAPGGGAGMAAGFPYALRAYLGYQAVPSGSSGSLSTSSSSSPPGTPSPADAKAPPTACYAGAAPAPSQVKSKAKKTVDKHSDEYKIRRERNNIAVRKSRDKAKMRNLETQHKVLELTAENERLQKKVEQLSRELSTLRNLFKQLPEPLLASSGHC

As for `Clc1cccc(C(Cl)(Cl)Cl)n1`, the result in assay [1], in assay [2], in assay [3], in [4], in assay [5] and in assay [6] was inactive. In addition, in assay [7], the molecule was classed as inactive.
With `CC1(C)C(C(=O)OC(C#N)c2cccc(Oc3ccccc3)c2)C1(C)C` (stereo not given), the call in assay [1], in assay [2], in assay [4], in assay [5], in assay [6] and in [7] was inactive. The results for the AC50 in assay [3] and in assay [8] were 14.3 µM (active) and 3.62 µM (active), respectively.
Take `O=c1n(Cl)c(=O)n(Cl)c(=O)n1Cl`: the outcome in assay [9], in [2], in assay [3], in assay [5], in [6] and in assay [7] was inactive. Moreover, the molecule was classed as inactive in [8]. In assay [4], the AC50 was 19.6 µM (active).
As to `COCC(C)N(C(=O)CCl)c1c(C)csc1C` (stereo not given), the outcome in [2], in assay [3], in [4], in assay [5], in assay [6] and in [7] was inactive.
`CCCC(=NOCC)C1=C(O)CC(CC(C)SCC)CC1=O` (stereo not given): the outcome in assay [10], in assay [2], in assay [3], in [4], in [5] and in assay [6] was inactive. The molecule was called inactive in assay [7] and in [8].
Consider `CNC(=O)N(C)c1nnc(C(C)(C)C)s1`, for which the call in assay [10], in [9], in [2], in [3], in [4] and in assay [5] was inactive. The result in assay [6], in assay [7] and in assay [8] was inactive.
Regarding `O=P(O)(O)CCCl`, the outcome in assay [9], in assay [2], in [3], in assay [4], in assay [5] and in assay [6] was inactive. Besides, the molecule was classed as inactive in [7] and in assay [8].
Turning to `CCNP(=S)(OC)O/C(C)=C/C(=O)OC(C)C` (stereo not given), the result in [10], in assay [9], in assay [2], in assay [5], in assay [6] and in [7] was inactive. Also, the results for the AC50 in assay [3], in assay [4] and in assay [8] were 50 µM (active), 13.6 µM (active) and 13.6 µM (active), respectively.
`CC(C)N1C(=O)N(c2ccccc2)CSC1=NC(C)(C)C`: the result in assay [2], in assay [3], in assay [4], in assay [5], in assay [6] and in [7] was inactive.
As for `COc1cc(Cl)c(OC)cc1Cl`, the outcome in assay [9], in [2], in assay [3], in assay [4], in assay [5] and in [6] was inactive. Further, the call in assay [7] and in [8] was inactive.
In the case of `Cn1c(-c2ccccc2)cc(-c2ccccc2)[n+]1C`, the molecule was classed as inactive in assay [10], in assay [2], in assay [3], in assay [4], in assay [5] and in assay [6]. Besides, the call in [7] and in assay [8] was inactive.
As for `CCOc1nc(C(Cl)(Cl)Cl)ns1`, the call in assay [2], in assay [3], in assay [4], in assay [5], in assay [6] and in assay [8] was inactive. The AC50 in assay [7] was 24.6 µM (active).
Regarding `Nc1c(Cl)c(F)nc(OCC(=O)O)c1Cl`, the call in assay [10], in assay [2], in assay [3], in assay [4], in assay [5] and in assay [6] was inactive. For the same molecule, the call in assay [7] and in assay [8] was inactive.
For the molecule `CCOC(=O)C(C)OC(=O)c1cc(Oc2ccc(C(F)(F)F)cc2Cl)ccc1[N+](=O)[O-]` (stereo not given), the molecule was classed as inactive in [10], in [9], in assay [2], in assay [3], in assay [5] and in assay [6]. In addition, the result in [8] was inactive. Further, the values for the AC50 in [4] and in [7] were 14.7 µM (active) and 17.8 µM (active), respectively.
With `CCNC(=O)NC(=O)C(C#N)=NOC`, the outcome in [9], in assay [2], in assay [3], in [4], in assay [5] and in [6] was inactive. Moreover, the molecule was called inactive in assay [7] and in assay [8].
As to `Clc1nc(Cl)nc(Nc2ccccc2Cl)n1`, the AC50 in assay [10] was 76.6 µM (active); in [2], 27.4 µM (active); in assay [5], 50 µM (active). Moreover, the outcome in assay [3], in assay [4], in assay [6], in [7] and in [8] was inactive.
Regarding `N#Cc1c(Cl)cccc1Cl`, the molecule was called inactive in assay [10], in [2], in assay [3], in assay [4], in assay [5] and in assay [6]. Moreover, in [7], the outcome was inactive.
Consider `CC(C)N1C(=O)c2ccccc2NS1(=O)=O`, for which the molecule was classed as inactive in assay [2], in [4], in [5], in assay [6], in assay [7] and in assay [8]. In addition, in [3], the AC50 is 62 µM (active).
With `CCN(CC)C(=O)C(C)Oc1cccc2ccccc12` (stereo not given), the outcome in assay [2], in assay [3], in [5] and in [6] was inactive. Besides, the AC50 was 14.9 µM (active) in [4] and 14.4 µM (active) in [7].
